Compounds with a hit are over-represented: about 12% of the library has one in this group of screens.
SARS PLpro yeast = inhibitors of SARS-CoV papain-like protease in yeast; Potency, µM (doses to about 32.9 µM), most hits filed as activators; S. cerevisiae expressing SARS-CoV PLpro, growth rescue; actives 0.19% (n = 330,000); AID 485353; calls by dose curve; further: nearly all actives have a fitted effect of over 55% in size
AMA1-RON2 inh = AMA1-RON2 (P. falciparum) interaction inhibition; AlphaScreen AMA1-biotinylated RON2 peptide binding; Potency, µM (doses to about 58.2 µM), most hits filed as inhibitors; actives 0.2% (n = 360,000); further: nearly all actives have a fitted effect of over 45% in size
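AMA1 (3D7) with his tag at 25 nM final met compounds first, then biotinylated RON2 peptide at 25 nM; detection used donor plus acceptor beads, 10 µg/mL apiece, read by AlphaScreen after 30 min at room temperature.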
Pf growth 48h = P. falciparum growth inhibition at 48 hours (one generation); P. falciparum luciferase growth in erythrocytes, 48 h; Potency, µM (series often up to 28.7 µM), most hits filed as inhibitors; actives 5.9% (n = 310,000); AID 504832
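A one-generation exposure of luciferase-tagged malaria parasites in RPMI 1640/Albumax erythrocyte culture, 37 C and 5% CO2. Inhibition is inferred from decreased luminescence after adding detection reagent.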
Pf growth 96h = P. falciparum growth inhibition at 96 hours | P. falciparum luciferase reporter growth, 96 h | Potency, µM (top dose mostly 28.7 µM), most hits filed as inhibitors | actives 6.9% (n = 320,000)
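Luminescence readout: decreased luciferase signal marks inhibited growth of reporter-expressing P. falciparum in infected red cells (2% hematocrit, 0.05% parasitemia final), exposed to compound two generations (96 h, 37 C, 5% CO2).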
NS1 inh = blocks influenza NS1 protein function; actives 0.4% (n = 270,000); AID 2326; Potency, µM (top dose mostly 46.1 µM); calls by dose curve; further: actives are rising curves; nearly all actives have a fitted effect of over 50% in size
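S. cerevisiae expressing influenza A NS1, grown in glucose, washed, then diluted 1:100 into pH 6.0 -URA galactose medium with 23 nl compound. Growth recovery read as OD600; NS1-free strain serves as control.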
HCV inhibitor = blocks hepatitis C virus; actives 3.4% (n = 340,000); AID 651820; Potency, µM (highest dose often 41.8 µM), actives largely listed as inhibitors; Huh7.5.1 HCVcc-Cre infection, luciferase reporter, 44 h
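Infectious HCV cell culture screen: compound-treated cells (1,000/well, pre-plated 4 h) are infected with HCVcc-Cre at roughly 0.5 moi and grown 44 h. Infection is quantified by luciferase signal after 15 min substrate incubation at room temperature.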
Of the large screens only hits and unclear results are named; the others gave an inactive call. Unless noted, the call rests on the fitted dose curve; in most records, active means well fitted curve in the direction sought with a large enough effect; inconclusive means small, poorly fitted or top-dose-only effect, or another doubt; inactive means no such curve, though single readings can be large; an effect the other way counts as inactive or inconclusive.

Cc1cc(C)c(C#N)c(Oc2ccccc2Br)n1	none
COc1cccc(/C=C2/Oc3ccccc3N(CC(=O)NCC3CCCO3)C2=O)c1 (stereo not drawn)	Pf growth 48h inconclusive, HCV inhibitor inconclusive
COc1cc(C(=O)O[C@H]2C/C(C)=C/CC[C@]3(C)O[C@@H]3C(O)C2C(C)C)cc(OC)c1OC (stereo partly drawn)	Pf growth 48h inconclusive, Pf growth 96h 4.1µM
COc1ccc(NC(=O)C2CC(=O)N(c3ccccc3Cl)C2)c(OC)c1 (stereo not drawn)	none
COc1ccc(C(=O)Nc2ccccc2C(=O)N2CCCCC2C)cc1 (stereo not drawn)	none
Cc1cc(-c2ccccc2)nc(N/N=C/c2ccc([N+](=O)[O-])cc2)n1	Pf growth 96h inconclusive, HCV inhibitor 10µM
CC(C)OC(=O)C1C2C=CC3(CN(C(C)c4ccc(Br)cc4)C(=O)C13)O2 (stereo not drawn)	Pf growth 96h 10.4µM (no result: Pf growth 48h)
COc1ccc(N(CC(=O)NN=C2CCN(C)CC2)S(=O)(=O)c2ccc(NC(C)=O)cc2)cc1	Pf growth 96h inconclusive
CN(C)CCCn1c(N)c(S(=O)(=O)c2ccccc2)c2nc3ccccc3nc21	none
CC(O)CNc1nc2c(c(=O)n(C)c(=O)n2C)n1CCc1ccccc1 (stereo not drawn)	HCV inhibitor 28.2µM
CNCCC(Oc1ccccc1C)c1ccccc1 (stereo not drawn)	Pf growth 48h inconclusive, Pf growth 96h inconclusive (no result: SARS PLpro yeast, AMA1-RON2 inh, HCV inhibitor)
CCOC(=O)c1c(C)nc2sc(C(=O)Nc3ccc(OC)cc3)c(N)c2c1-c1ccc(OC)cc1	Pf growth 96h 2.3µM, HCV inhibitor 3.5µM (no result: Pf growth 48h)
Cn1ncc2c(=O)[nH]cnc21	none (no result: NS1 inh)
COc1ccc(NC(=O)CC(C)C)c([N+](=O)[O-])c1	none
Cc1ccccc1C(=O)NC1CCN(CC(=O)Nc2ccc(Br)cc2)CC1	SARS PLpro yeast inconclusive
COc1ccccc1-c1cn[nH]c1-c1ccc(OCc2ccccc2F)cc1O	Pf growth 48h 7.4µM, Pf growth 96h 3.7µM
CCNC(=S)N/N=C/c1cc(C)n(-c2ccc(Cl)cc2)c1C	Pf growth 96h inconclusive (no result: NS1 inh)
COc1ccc(N2CCc3c(C)nc4c(OC)cc(OC)cc4c32)cc1	Pf growth 48h inconclusive, Pf growth 96h inconclusive, HCV inhibitor 12.6µM
Cc1c(C(=O)OC(C)C)sc(NC(=O)C2CCCO2)c1C(=O)OC(C)C (stereo not drawn)	Pf growth 96h 9.3µM, HCV inhibitor inconclusive (no result: Pf growth 48h)
Cc1ccccc1Nc1nnc(SCc2cc(=O)n3ccsc3n2)s1	Pf growth 48h 13.1µM, Pf growth 96h 16.5µM
O=C(NCCCc1ccccc1)c1ccc(F)cc1	Pf growth 96h 17µM
OC(CN(c1ccccc1)c1ccccc1)Cn1cnc2ccccc21 (stereo not drawn)	Pf growth 48h 11.7µM, HCV inhibitor inconclusive
OCCN1CCN(c2cc(-c3ccc4ccccc4c3)nc3ccnn23)CC1	none (no result: SARS PLpro yeast, Pf growth 48h, Pf growth 96h, NS1 inh, HCV inhibitor)
CC(=O)c1ccc(N2CCN(c3ncccn3)CC2)cc1	none (no result: SARS PLpro yeast)
CCOC(=O)c1nn(-c2ccc(OCC)cc2)c2nc(-c3ccco3)c(C#N)c(=O)n12	Pf growth 48h 12µM, Pf growth 96h inconclusive
O=[N+]([O-])c1cc(S(=O)(=O)N2CCCC2)ccc1NCCCN1CCOCC1	Pf growth 96h inconclusive (no result: NS1 inh)
COc1cc(CNc2ncnc3c2ncn3[C@H]2CN(Cc3ccncc3)C[C@@H](CO)O2)cc(OC)c1OC	none (no result: SARS PLpro yeast, Pf growth 48h, Pf growth 96h, NS1 inh, HCV inhibitor)
CCOc1cc(CN2CCCC(N3CCN(c4ccc(F)cc4)CC3)C2)ccc1OC (stereo not drawn)	Pf growth 48h 1µM
Cc1cc(-c2ccc3ccccc3c2)n2ncnc2n1	none (no result: NS1 inh)
N#Cc1c(NC(=S)NC(=O)c2ccccc2)sc2c1CCCC2	Pf growth 96h inconclusive, NS1 inh inconclusive
O=C1c2ccccc2C(Nc2ccc(-c3nc4ccccc4[nH]3)cc2)N1Cc1ccco1 (stereo not drawn)	Pf growth 48h inconclusive, NS1 inh inconclusive, HCV inhibitor 10µM
Cc1ccc(CN(Cc2ccco2)C(=O)c2ccco2)cc1	HCV inhibitor inconclusive
CC(NCC(O)COc1ccc2ccccc2c1)c1ccccc1 (stereo not drawn)	Pf growth 48h 9.28µM, Pf growth 96h 9.28µM, HCV inhibitor 6.31µM
Cc1ccc(C2OC(=O)C=C2c2ccccc2)cc1 (stereo not drawn)	Pf growth 48h inconclusive (no result: NS1 inh)
COc1ccc(-c2cc(C(=O)N3CCCCCC3)c3ccccc3n2)cc1OC	none (no result: SARS PLpro yeast, Pf growth 48h, Pf growth 96h, NS1 inh, HCV inhibitor)
Cc1ccc(NC(=O)CN(C)C(=O)Cc2c[nH]c3ccccc23)cc1	HCV inhibitor inconclusive (no result: Pf growth 48h, Pf growth 96h, NS1 inh)
COc1ccc(CNC(=O)COc2cc3c(c4oc(=O)cc(C)c24)CCC(C)(C)O3)cc1	Pf growth 48h inconclusive, Pf growth 96h 8.3µM, HCV inhibitor 7.1µM
CC1=NN(C(=O)c2ccccc2Cl)C(O)(c2ccccc2)C1 (stereo not drawn)	Pf growth 96h inconclusive
Cc1cccc(NC(=O)c2cc([N+](=O)[O-])ccc2N2CCCCC2)n1	Pf growth 96h inconclusive, HCV inhibitor inconclusive (no result: NS1 inh)
O=C(NCC1CCCO1)C1CCN(C2CCN(CCCC3CCCC3)CC2)CC1 (stereo not drawn)	Pf growth 48h inconclusive, Pf growth 96h inconclusive, HCV inhibitor 10µM
Fc1ccc(-c2csc3ncnc(N4CCN(c5ccccc5)CC4)c23)cc1	Pf growth 48h 12µM, Pf growth 96h 5.9µM
CC(C)C(=O)NC(c1cccc([N+](=O)[O-])c1)c1c(O)ccc2ccccc12 (stereo not drawn)	Pf growth 48h 4.65µM
Cc1nc2c(-c3ccc(F)cc3)cnn2c(N)c1-c1ccccc1	HCV inhibitor 14µM
O=C(COC(=O)CCC(=O)c1ccccc1)Nc1nnc(-c2ccccc2)o1	Pf growth 48h inconclusive (no result: NS1 inh)
CCOC(=O)C1CCN(C(=O)c2cccc(Cl)c2)CC1	Pf growth 96h 7.4µM
Cc1cc(N/N=C/c2ccccc2)nc(NCc2ccccc2)n1	Pf growth 48h 2.3µM, Pf growth 96h 1.5µM, HCV inhibitor 6.3µM
O=C(NCc1ccccc1)C1=C[C@H](c2csc3ccccc23)C[C@H](OCc2ccc(CO)cc2)O1	Pf growth 48h 9.3µM, Pf growth 96h 13µM, HCV inhibitor inconclusive
CCc1ccc(C2CC(c3ccccc3C)n3nc(N)nc3N2)cc1 (stereo not drawn)	Pf growth 96h 15µM
Nc1nc(-c2ccc3c(c2)NC(=O)CO3)cs1	HCV inhibitor inconclusive (no result: Pf growth 96h)

Compound activity deposited in PubChem BioAssay by National Center for Advancing Translational Sciences (NCATS).
